{"source": "PubChem BioAssay AID1053180", "about": "(Broad Institute, 2014)", "note": "“And” between values parts separate entries of the source, which are not always exact repeats. Equal entries are not always repeated. Out of some 9,600 compounds screened, about 20 (0.2%) were called active.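 Rule for the calls: active = highest normalized replicate activity of 15 or more, or at least half the replicates reach 15 or more; inactive = neither condition met.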 Only a selection was taken, and actives are over-represented in it overall. A structure can be active in one record and inactive in another.", "data": [{"assay": "Pax4 mRNA upregulation in alpha cells – RT-PCR, mouse alpha TC1 cells, single point, primary screen (AID 1053180);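 note: Pax4 Ct normalized to GAPDH with activation seen as lower delta delta Ct; plate controls were plate neutral control wells for no effect and Pax4 plasmid positive control for full effect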", "conditions": "Pax4 mRNA qPCR, 6 days, at 10 µM, stronger effect = higher value, 100% = Pax4 plasmid added at qPCR", "values": [{"smiles": "CCCN(C)C[C@H]1OCCCC[C@@H](C)Oc2ccc(NC(=O)CCCN(C)C)cc2C(=O)N([C@H](C)CO)C[C@@H]1C", "activation": "0.002% (inactive)"}, {"smiles": "Fc1cccc(-c2ccc(C3[C@@H]4CN(Cc5cncnc5)C[C@H]3N4)cc2)c1", "note": "(stereo partly drawn)", "activation": "0.047% (inactive) and 0.0125% (inactive)"}, {"smiles": "C[C@H](CO)N1C[C@H](C)[C@@H](CN(C)Cc2ccc(-c3ccccc3)cc2)Oc2c(NS(C)(=O)=O)cccc2C1=O", "activation": "-0.001% (inactive)"}, {"smiles": "C/C=C/c1ccc(C2[C@H]3CNC[C@@H]2N3C(=O)Nc2ccc(C(F)(F)F)cc2)cc1", "note": "(stereo partly drawn)", "activation": "0.016% (inactive) and 0.0105% (inactive)"}, {"smiles": "COc1cccc(-c2ccc(C3[C@@H]4CN(Cc5ccccn5)C[C@H]3N4)cc2)c1", "note": "(stereo partly drawn)", "activation": "0.0705% (inactive) and 213% (active)"}, {"smiles": "C/C=C/c1ccc([C@@H]2[C@@H](CO)N3C(=O)CN(Cc4ccc(F)cc4)C[C@@H]23)cc1", "activation": "0.0005% (inactive)"}, {"smiles": "CO[C@@H](CN(C)Cc1cc(F)ccc1F)[C@H](C)CN(C(=O)Nc1ccc(C(F)(F)F)cc1)[C@H](C)CO", "activation": "0.0205% (inactive)"}, {"smiles": "CNC[C@H]1Oc2cc(C#Cc3ccccc3OC)ccc2S(=O)(=O)N([C@@H](C)CO)C[C@@H]1C", "activation": "0.371% (inactive)"}, {"smiles": "COCC#Cc1ccc([C@H]2[C@@H](CO)N3CCCCN(C(=O)NC4CCCC4)C[C@H]23)cc1", "activation": "0.001% (inactive)"}, {"smiles": "Cc1cccc(-c2ccc(C3[C@@H]4CN(Cc5cccc(F)c5)C[C@H]3N4)cc2)c1", "note": "(stereo partly drawn)", "activation": "50.5% (active) and 0.557% (inactive)"}, {"smiles": "CO[C@H]1CN(C)C(=O)c2cc(NC(=O)C3CCOCC3)ccc2OC[C@H](C)NC[C@@H]1C", "activation": "0.0005% (inactive)"}, {"smiles": "COc1cccc(CN2C[C@@H]3N[C@H](C2)C3c2ccc(-c3ccccc3C)cc2)c1", "note": "(stereo partly drawn)", "activation": "0.0245% (inactive) and 0.039% (inactive)"}, {"smiles": "CS(=O)(=O)Nc1ccc2c(c1)[C@@H]1C[C@@H](CC(=O)NCc3cc(F)ccc3F)O[C@H](CO)[C@@H]1O2", "activation": "0.007% (inactive)"}, {"smiles": "COc1cc(CN2C[C@@H]3N[C@H](C2)C3c2ccc(-c3ccc(C#N)cc3)cc2)cc(OC)c1", "note": "(stereo partly drawn)", "activation": "3.96% (inactive) and 9.29% (active)"}, {"smiles": "O=C(Nc1ccc(F)cc1)N1C[C@@H]2N[C@H](C1)C2c1ccc(/C=C/c2ccccc2)cc1", "note": "(stereo partly drawn)", "activation": "1.76% (inactive)"}, {"smiles": "Cc1nn(C)cc1NC(=O)C[C@@H]1CC[C@@H]2[C@@H](COc3ccc(NC(=O)c4cccc(F)c4)cc3C(=O)N2C)O1", "activation": "0.0025% (inactive)"}, {"smiles": "C[C@@H]1CCCCO[C@@H](CN(C)S(=O)(=O)c2ccc(F)cc2)[C@H](C)CN([C@@H](C)CO)C(=O)c2cc(N(C)C)ccc2O1", "activation": "0.002% (inactive)"}, {"smiles": "C/C=C/c1ccc([C@H]2[C@@H](CO)N3C(=O)CN(Cc4ccc(F)cc4)C[C@H]23)cc1", "activation": "0% (inactive)"}, {"smiles": "Cc1noc(C)c1S(=O)(=O)N(C)C[C@H]1Oc2c(NS(=O)(=O)c3cn(C)cn3)cccc2C(=O)N([C@@H](C)CO)C[C@@H]1C", "activation": "-0.005% (inactive)"}, {"smiles": "COc1ccc(CN(C)C[C@@H]2Oc3ccc(NC(=O)Nc4ccc5c(c4)OCO5)cc3CC(=O)N([C@@H](C)CO)C[C@@H]2C)cc1", "activation": "0.002% (inactive)"}, {"smiles": "CN(C)CC(=O)N1[C@H](CO)[C@@H](c2ccc(C#CC3CCCCC3)cc2)[C@@H]1C#N", "activation": "0.005% (inactive)"}, {"smiles": "COCC(=O)N1C[C@@H](C)[C@@H](OC)CN(C)C(=O)c2ccc(NC(=O)Nc3cccc(F)c3)cc2OC[C@H]1C", "activation": "-0.0005% (inactive)"}, {"smiles": "C[C@H]1CN([C@@H](C)CO)C(=O)Cc2cc(NC(=O)C3CCCCC3)ccc2O[C@H]1CN(C)Cc1ccc(Cl)c(Cl)c1", "activation": "0.106% (inactive)"}, {"smiles": "CCCNC(=O)N1[C@H](CO)[C@@H](c2ccccc2-c2cccc(C)c2)[C@@H]1C#N", "activation": "0.0075% (inactive)"}, {"smiles": "C[C@H]1CN([C@@H](C)CO)C(=O)c2cccc(NC(=O)c3cnccn3)c2O[C@@H]1CN(C)C(=O)NC1CCCCC1", "activation": "0.0055% (inactive)"}, {"smiles": "COc1ccc(S(=O)(=O)Nc2ccc3c(c2)CC(=O)N([C@H](C)CO)C[C@@H](C)[C@H](CN(C)Cc2ccc(C(=O)Nc4ccccc4N)cc2)O3)cc1", "activation": "0.03% (inactive)"}, {"smiles": "CN(C)C(=O)c1ccc(-c2ccc(C3[C@@H]4CN(Cc5ccccc5Cl)C[C@H]3N4)cc2)cc1", "note": "(stereo partly drawn)", "activation": "0.0085% (inactive)"}, {"smiles": "COc1cccc(-c2cccc(-c3nc(C(=O)Nc4ccc(-c5ccccc5)cc4)cc4c3[C@@H](CCO)N(S(=O)C(C)(C)C)C4)c2)c1", "note": "(stereo partly drawn)", "activation": "42.4% (active)"}, {"smiles": "O=C(c1ccccn1)N1CC[C@@H]2[C@@H](CO)Nc3ccc(C#Cc4cccnc4)cc3[C@@H]21", "activation": "0.001% (inactive)"}, {"smiles": "COc1ccccc1NC(=O)N1C[C@@H]2N[C@H](C1)C2c1ccc(-c2cccc(C#N)c2)cc1", "note": "(stereo partly drawn)", "activation": "0.02% (inactive) and 0.24% (inactive)"}, {"smiles": "COc1cccc(-c2ccc3c(c2)O[C@H](CN(C)Cc2cccnc2)[C@H](C)CN([C@@H](C)CO)S3(=O)=O)c1", "activation": "0.057% (inactive)"}, {"smiles": "CO[C@H]1CN(C)C(=O)c2cc(NC(=O)CC(F)(F)F)ccc2OC[C@@H](C)N(CC2CC2)C[C@@H]1C", "activation": "-0.0005% (inactive)"}, {"smiles": "CCCC(=O)N1CC2(C1)CN(C(=O)c1ccc(F)cc1)[C@H](CO)c1[nH]c3cc(OC)ccc3c12", "activation": "0.003% (inactive)"}, {"smiles": "O=C(c1ccc2c(c1)OCO2)N1C[C@@H]2N[C@H](C1)C2c1ccc(/C=C/c2ccccc2)cc1", "note": "(stereo partly drawn)", "activation": "0.452% (inactive) and 0.1% (inactive)"}, {"smiles": "N#Cc1ccc(-c2ccc([C@@H]3[C@@H]4CN(Cc5cocn5)C[C@H]3N4)cc2)cc1", "activation": "0.128% (inactive)"}, {"smiles": "C[C@@H]1CN([C@@H](C)CO)C(=O)c2ccccc2-c2ccccc2CO[C@@H]1CN(C)C(=O)NC1CCCCC1", "activation": "-0.0015% (inactive)"}, {"smiles": "Fc1ccc(-c2ccc(C3[C@@H]4CN(Cc5ccccc5)C[C@H]3N4)cc2)cc1", "note": "(stereo partly drawn)", "activation": "1.66% (inactive) and 0.0585% (inactive)"}, {"smiles": "COc1ccccc1S(=O)(=O)N(C)C[C@@H]1OCc2cn(nn2)CCCC(=O)N([C@H](C)CO)C[C@H]1C", "activation": "0.001% (inactive)"}, {"smiles": "COCC(=O)N1[C@H](CO)[C@@H]2c3ccccc3N(C)C[C@@H]21", "activation": "0.0025% (inactive)"}, {"smiles": "Cc1nc(N2[C@@H](C#N)[C@@H](c3ccccc3)[C@@H]2CO)sc1C", "activation": "0.0005% (inactive)"}, {"smiles": "C/C=C/c1ccc(C2[C@@H]3CN(C(=O)Nc4ccc(C(F)(F)F)cc4)C[C@H]2N3)cc1", "note": "(stereo partly drawn)", "activation": "32.9% (active) and 0.0565% (inactive)"}, {"smiles": "CN(C)C(=O)c1cccc(-c2ccc(C3[C@@H]4CN(Cc5ccccc5F)C[C@H]3N4)cc2)c1", "note": "(stereo partly drawn)", "activation": "1.26% (inactive) and 21.9% (active)"}, {"smiles": "COc1ccccc1-c1ccc(C2[C@@H]3CN(Cc4cccc(F)c4)C[C@H]2N3)cc1", "note": "(stereo partly drawn)", "activation": "0.062% (inactive)"}]}]}
